A selection: hits, their analogues and other compounds. The true share with any hit is near 1.1%.
HTR5A ag ctr: HTR5A agonists in luminescence cell assay, primary screen, counter-screen for OPRM1-OPRD1 heterodimer agonist project, full-deck HTS; hit rate 0.61% among 340,000; cell-based; activation, % at 9.3 µM; in the data active = activation mostly above about 9.5%, no sharp cut-off; inactive = mostly below about 7.6%;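 note: 0% = cells with vehicle only and 100% = reference agonist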
Target sequence (P47898 whole entry, looked up): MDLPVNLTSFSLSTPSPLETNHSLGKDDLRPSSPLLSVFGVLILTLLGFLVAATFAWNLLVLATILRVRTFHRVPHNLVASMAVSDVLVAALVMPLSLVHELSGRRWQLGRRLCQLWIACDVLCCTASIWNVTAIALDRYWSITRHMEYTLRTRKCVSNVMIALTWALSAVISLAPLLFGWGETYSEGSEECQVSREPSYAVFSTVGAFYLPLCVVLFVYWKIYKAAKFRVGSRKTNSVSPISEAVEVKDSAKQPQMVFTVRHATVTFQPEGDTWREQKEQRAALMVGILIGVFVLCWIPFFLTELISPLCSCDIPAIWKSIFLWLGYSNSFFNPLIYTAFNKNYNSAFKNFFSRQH
OPRM1-OPRD1 inv: inverse agonists of MOR-DOR heterodimerization, primary screen, cell-based, luminescence. Mu-type opioid receptor (Homo sapiens) + Delta-type opioid receptor (Homo sapiens), …. cell-based MOR-DOR heterodimer luminescence, inverse agonism. inhibition, % at 9.3 µM. hit rate 0.21% among 340,000. AID 504357, 2011; in the data active = inhibition above about 22%, passing the limit was not always enough;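 note: 0% = cells with DMSO and 100% = wells without cells with DMSO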
HTR5A inv ag: HTR5A inverse agonists in luminescence cell assay, primary screen, counter-screen for OPRM1-OPRD1 heterodimer inverse agonist project, full-deck HTS. HTR5A cell line, inverse agonism. inhibition, % at 9.3 µM. hit rate 0.083% among 340,000. AID 504634, 2011; in the data active = inhibition mostly above about 23%, no sharp cut-off; inactive = mostly below about 18%;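 note: 0% = cells with DMSO and 100% = no-cell wells with DMSO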
MOR-DOR ag: agonists of OPRM1-OPRD1 heterodimerization, primary screen, cell-based, luminescence. cells. activation, % at 9.3 µM. hit rate 0.3% among 340,000. Mu-type opioid receptor (Homo sapiens) + Delta-type opioid receptor (Homo sapiens), …. AID 504326, 2011; in the data active = activation above about 18%;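 note: 0% = vehicle-treated cells and 100% = reference agonist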
Starred values were filed as active, the others as inactive.

SMILES	HTR5A ag ctr	OPRM1-OPRD1 inv	HTR5A inv ag	MOR-DOR ag
CCOc1ccccc1NC(=O)COC(=O)c1cc[n+]([O-])cc1	1.6	2.7	3.4	-0.5
CCC(C)c1ccc(O)c(NC(=O)c2cccnc2)c1 (stereo not given)	1.4	2.7	-22.6	-0.4
CCC(C)n1c(=O)c(C(=O)Nc2ccccc2S(N)(=O)=O)c(O)c2ccccc21 (stereo not given)	9.0*	-25.2	7.6	4.2
Cc1ccccc1-c1nc(CS(=O)(=O)CC(=O)NCc2ccco2)c(C)o1	-5.7	-0.6	-10.1	0.1
CC(C)CC(=O)Nc1cccc2c1C(=O)N(c1ccccc1)C2=O	-4.2	1.1	10.8	-0.2
CC(C)NC(=O)NC(=O)COC(=O)c1c2c(nc3ccccc13)CCC2	14.1*	-33.5	-41.9	4.2
CC1CC2(CCCC2)N(C(=O)N(C)C)c2ccc(F)cc21 (stereo not given)	1.4	5.6	-5.4	-1.1
COc1ccc(-n2nnnc2-c2cccnc2)cc1	10.4*	-16.7	-20.1	3.2
Cc1cc(C)cc(OCC(=O)OC/C(O)=C(\C#N)c2nc3ccccc3[nH]2)c1	23.2*	-211.4	-20.2	39.8*
CCCCNCC1C(Oc2ccc(Cl)cc2)C(=O)N1c1ccccc1C (stereo not given)	12.3*	-79.6	3.8	11.1
Cc1cccc(-c2cc3nc(-c4ccccc4)cc(N4CCC5(CC4)OCCO5)n3n2)c1	12.0*	-3.7	10.4	0.9
COc1cccc(-n2c(=S)sc3c(=O)n(-c4ccccc4OC)c(=S)[nH]c32)c1	8.9*	-2.0	-24.6	0.4
O=S(=O)(c1ccc2c(c1)C(O)c1ccccc1CC2)C(F)(F)F (stereo not given)	13.3*	-39.3	-32.1	6.9
CSc1ccc(/C=C2\C(=N)N3N=C(CC(=O)N4CCOCC4)SC3=NC2=O)cc1	11.9*	8.0	-36.7	-1.6
CSc1ccc(Cl)c(C(=O)Nc2ccc(C)cn2)c1	-2.1	-2.1	12.8	0.4
Cc1ccc(N=C2C(=O)Nc3ccc(C)c(Br)c32)cc1	-7.8	67.1*	28.4	-13.1
Cc1ccc(S(=O)(=O)N(C)C)cc1NC(=O)COC(=O)/C=C/c1cnc2ccccc2n1	14.2*	-6.5	-40.7	1.3
CCOC(=O)N1CCN(C(=O)CSc2nnc(Cn3c(=O)sc4ccccc43)n2C)CC1	4.5	9.1	-12.3	-1.8
CCS(=O)(=O)c1nc(S(=O)(=O)c2ccc(C)cc2)c(N2CCOCC2)s1	11.2*	-2.6	17.5	0.5
COc1ccc(CNC(=O)COC(=O)c2[nH]c(C)c(C(C)=O)c2C)cc1OC	0.8	17.3	-1.9	-4.2
CCCc1nnc(SCC(=O)Nc2ccccc2Cl)n1CC1CCCO1 (stereo not given)	13.2	-37.1	-39.3	4.6
CCC(NC(=O)NNC(=O)c1ccncc1)(C(F)(F)F)C(F)(F)F	-4.0	16.5	10.3	-3.3
CCC(=O)Nc1ccc(Cl)c(NC(=O)c2ccc([N+](=O)[O-])cc2)c1	11.5*	-32.7	-30.7	4.5
CCCS(=O)(=O)N1CCCC(C(=O)NCCCN2CCN(c3ccc(F)cc3)CC2)C1 (stereo not given)	10.8*	-7.1	-20.9	1.2
Oc1cccc(C(O)CNCc2ccc(OCc3ccc(Cl)cc3Cl)cc2)c1 (stereo not given)	12.5*	-59.4	-35.5	10.4
SMILES	HTR5A ag ctr	OPRM1-OPRD1 inv	HTR5A inv ag	MOR-DOR ag
O=C1C(=O)N(CCN2CCOCC2)C(c2ccccn2)/C1=C(/O)c1ccccc1 (stereo not given)	11.8*	10.8	-41.6	-2.0
CCOC(=O)/C=C1/SCC(=O)N1CC(=O)NC12CC3CC(CC(C3)C1)C2	10.0*	17.6	-41.0	-3.4
Cc1ccc(S(=O)(=O)N2CCCCC2c2cccnc2)c(C)c1C (stereo not given)	12.9*	2.5	-40.8	-0.5
O=C(NC1CCCC(C(F)(F)F)C1)c1ccc([N+](=O)[O-])o1 (stereo not given)	14.3*	-17.7	-18.7	4.7
Cc1ccc(S(=O)(=O)Nc2cccc3ncccc23)s1	-6.5	43.7*	27.0	-7.5
N#Cc1c(N)nc(SCC(=O)C23CC4CC(CC(C4)C2)C3)c(C#N)c1-c1ccc(Cl)cc1	6.8	-0.3	-17.6	0.1
O=C(Cc1ccccc1F)Nc1ccc2c(c1)CCC2	9.6*	-2.6	-25.5	0.3
Cn1cc(/C=N/NC(=O)c2ccccc2O)c2ccccc21	10.4*	21.5	-35.4	-4.5
CC(=O)NC12CC3CC(C1)CC(C(=O)N1CCN(S(=O)(=O)c4ccc(Cl)s4)CC1)(C3)C2	11.3*	6.2	-4.9	-1.2
CC(C)c1cc(C(=O)N2CCCC(N3CCN(c4ccc(F)cc4)CC3)C2)n(C)n1 (stereo not given)	10.3*	16.4	-5.2	-3.2
O=C1C(Nc2ccccc2)=CC(c2ccc(O)cc2)N1c1ccccc1 (stereo not given)	12.5*	13.9	-0.3	-2.6
Cc1ccc2nc(NC(=O)CSCc3ccccc3)sc2c1	10.2*	-29.1	-3.5	5.4
C=CCC1CCC/C(=N\NS(=O)(=O)c2ccc(C)cc2)C1 (stereo not given)	13.4*	-2.3	-49.1	0.4
CC(C)Cn1c(=O)c(C(=O)Nc2ccccc2S(N)(=O)=O)c(O)c2ccccc21	9.1	-11.9	-4.2	2.3
CCc1ccc(C(C(=O)NC2CCCC2)N(C(=O)c2csnn2)C2CC2)cc1 (stereo not given)	-1.4	2.1	-0.4	-0.3
Cc1ccc(N=C2NC(=O)CS2)cc1	9.5	7.0	9.4	-1.1
Cc1cccc2sc(NNC(=O)c3ccc(S(=O)(=O)N4CC(C)CC(C)C4)cc3)nc12 (stereo not given)	15.2*	-132.7	-43.0	22.6*
Nn1c(SCC(=O)NCCc2ccc(F)cc2)nnc1C1CCCCC1	0.8	-2.1	5.0	0.6
COC(=O)CC1C(=O)NCCN1C(=O)c1c(F)cccc1F (stereo not given)	-6.9	2.9	18.4	-0.4
O=C(/C=C/c1ccc2c(c1)OCO2)c1ccc(O)cc1O	1.9	-17.7	-6.7	3.4
CC1CCCCC1NC(=S)Nc1cccc(S(=O)(=O)N(C)C)c1 (stereo not given)	10.9*	-7.0	18.7	1.3
CC(C)=CC1C=C(C)C(C)C2C(=O)NNC(=O)C12 (stereo not given)	-3.5	10.6	-5.6	-1.9
O=C(NCc1ccccn1)c1ccc(Cn2c(=S)[nH]c3ccc(Br)cc3c2=O)cc1	3.8	1.5	-10.4	-0.3
O=C1c2ccccc2C(=O)N1CCOc1ccccc1Cl	-2.0	11.6	-4.9	-2.2
COc1cccc(-n2nc(C(N)=O)c(O)cc2=O)c1	1.9	13.7	-5.4	-2.4
SMILES	HTR5A ag ctr	OPRM1-OPRD1 inv	HTR5A inv ag	MOR-DOR ag
Oc1ccccc1C=NNc1nc2ccccc2s1	-0.2	-15.0	0.7	2.9
C=CCNc1nc(N(c2ccccc2)c2ccccc2)nc(-n2ccnc2)n1	12.4*	-16.5	3.4	3.6
COC(=O)CCC(=O)c1oc2ccc(Br)cc2c1N	11.7*	12.8	-25.9	-2.8
CCn1c(C)nc2cc(C(=O)N/N=C/c3ccc(O)cc3)ccc21	8.3	3.8	1.9	-0.8
O=C1Nc2ccccc2Nc2ccccc21	0.9	15.5	-3.5	-3.2
Cc1cccn2c(=O)c(/C=C(\C#N)C(N)=O)c(N3CCN(Cc4ccc5c(c4)OCO5)CC3)nc12	11.4*	5.3	-39.5	-1.0

Bioassay records from PubChem BioAssay.
